The values that follow come from PubChem BioAssay.

Activity calls are given as the source filed them. No rule for the calls is given here.

This test deals with Pantothenate synthetase (Mycobacterium tuberculosis (strain ATCC 25618 / H37Rv)) (UniProt P9WIL5). In words: Coupled enzyme confirmation of inhibitors against recombinant Mtb PanC (AID 375).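 Also: 0% = full reaction with vehicle and 100% = no enzyme background.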 The note with it: coupled enzyme assay; at 10 µM, active compounds read high.
Sequence of Pantothenate synthetase (Mycobacterium tuberculosis (strain ATCC 25618 / H37Rv)) (P9WIL5 whole entry, looked up): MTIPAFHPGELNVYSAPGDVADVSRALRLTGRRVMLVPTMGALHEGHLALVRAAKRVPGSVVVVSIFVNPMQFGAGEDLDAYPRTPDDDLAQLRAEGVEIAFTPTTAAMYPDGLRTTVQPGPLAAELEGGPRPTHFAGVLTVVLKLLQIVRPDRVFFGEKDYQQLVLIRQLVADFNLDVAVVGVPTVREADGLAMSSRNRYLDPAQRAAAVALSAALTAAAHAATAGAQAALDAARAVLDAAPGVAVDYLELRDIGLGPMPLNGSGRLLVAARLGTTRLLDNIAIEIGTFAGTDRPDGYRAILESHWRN
Turning to `CC1CN(c2nc(-c3ccccc3)nc3ccccc23)CC(C)O1` (stereo not given), the inhibition is 0% (inactive).

As to `COc1ccc(C)cc1S(=O)(=O)N1CCN(Cc2ccccc2)CC1`, the inhibition was 11% (inactive). As to `Cc1onc(-c2ccccc2Cl)c1C(=O)N1CCc2ccccc21`, the inhibition is 0% (inactive). Consider `COC(=O)[C@@H](N)Cc1ccc(O)cc1`, for which the inhibition is 0% (inactive).

On to `C=CCn1c(=O)n(CCOC)c(=O)c2sc3ccccc3c21`, for which the inhibition was 0% (inactive).

With `C=CCn1c(=O)c(C(=O)Nc2ccccc2C(=O)OCC)c(O)c2ccccc21`, the inhibition was 0% (inactive).

As to `O=C(Nc1ccccc1N1CCOCC1)c1ccc2ccccc2n1`, the inhibition is 0% (inactive). On to `CCn1nnc(NC(=O)c2ccccc2Br)n1`, for which the inhibition is 0% (inactive). For `COc1ccc(-n2c(SCCC(=O)O)nnc2-c2ccncc2)cc1`, the inhibition was 5% (inactive). The figure for `Fc1ccc(C(c2nnnn2Cc2ccco2)N2CCN(C3CCCCC3)CC2)cc1` (stereo not given) is 0% (inactive). With `O=C(NCc1ccco1)c1cccc(S(=O)(=O)N2CCCCC2)c1`, the inhibition is 0% (inactive).

Turning to `CC(=O)Nc1c2c(nn1-c1ccc(C)cc1C)CSC2`, the inhibition is 0% (inactive).

As for `Cc1noc(C)c1CSc1nc2cc(S(=O)(=O)N3CCOCC3)ccc2o1`, the inhibition is 0% (inactive).

Regarding `O=C(c1cc2ccccc2oc1=O)N1CCN(c2ccc(N3CCOCC3)nn2)CC1`, the inhibition is 0% (inactive). Consider `O=c1cc(-c2ccco2)oc2ccc(Cl)cc12`, for which the inhibition is 1% (inactive). Next, `CC(c1ccco1)N(C(=O)COc1ccc(Cl)cc1Cl)c1ccccn1` (stereo not given): 4% (inactive); `CN/C=C1\C(=O)C(C)(C)Oc2ccc3ccc(=O)oc3c21`: 9% (inactive); `CC(=O)N1CCN(c2ccc(N=Cc3c(O)n(Cc4ccccc4)c(=O)[nH]c3=O)cc2)CC1`: 0% (inactive). For `Cc1ccc(CCC(=O)Nc2ccc(S(N)(=O)=O)cc2)o1`, the inhibition is 1% (inactive). The figure for `COC(=O)[C@H](CCSC)NC(=O)Nc1cc(C)ccc1C` is 0% (inactive); for `CC/C(O)=C(/C#N)c1nnc2n1CCCCC2` it is 5% (inactive); for `Cc1nn(C)cc1/C=N/O` it is 0% (inactive). The figure for `CC1(C)CC(=O)C2=C(C1)Nc1nc(SCCN3CCOCC3)[nH]c(=O)c1C2c1cccs1` (stereo not given) is 2% (inactive); for `CCOC(=O)CSC1=C(C#N)C(c2ccc3c(c2)OCO3)CC(=O)N1` (stereo not given) it is 0% (inactive). Next, `COc1ccc(CCNC(=O)c2nc3ncccn3n2)cc1OC`: 0% (inactive); `CN(C)c1nc(Oc2ccc(=O)n(C)n2)nc(N2CCOCC2)n1`: 0% (inactive).

As to `CC(C)OC(=O)c1cc(=O)[nH]c2ccccc12`, the inhibition was 0% (inactive). Next, `CCOC(=O)c1[nH]c(CSc2nnc(-c3ccncc3)n2CCOC)c(C(=O)OCC)c1C`: 3% (inactive); `O=C(NC1CCCCCC1)C1c2ccccc2C(=O)N1Cc1cccnc1` (stereo not given): 3% (inactive); `O=C(CNCC1CCCO1)Nc1ccccc1-n1cccc1` (stereo not given): 2% (inactive). In the case of `CCN(CC)C(=O)Oc1ccc(NC(C)=O)cc1`, the inhibition is 0% (inactive). The figure for `O=C(CCn1nc(-c2ccc(Cl)cc2)ccc1=O)N1CCN(c2ccccn2)CC1` is 7% (inactive); for `COc1ccccc1C1(CC(=O)N2CCOCC2)CCOC(C(C)C)C1` (stereo not given) it is 2% (inactive); for `CCN(CC)c1ccc(CNc2ccc(Br)cn2)cc1` it is 0% (inactive). As for `COc1cccc(NC(=O)N2CCN(c3cccc(C)c3C)CC2)c1`, the inhibition is 0% (inactive). Next, `CCCOc1ccc(-c2nnn(CC(=O)Nc3cccc(C(=O)OC)c3)n2)cc1`: 7% (inactive); `CC(CN1CCN(C)CC1)OC(=O)c1ccc(Cl)cc1Cl` (stereo not given): 0% (inactive); `COc1cccc(CN2C(=O)C3(C(C#N)=C(N)OC4=C3C(=O)CCC4)c3ccccc32)c1` (stereo not given): 0% (inactive). On to `COCCCn1nnnc1SCC(=O)Nc1nc(C)c(C)s1`, for which the inhibition is 0% (inactive).

For the compound `CCOC(=O)N1CCN(C(=O)c2ccc3c(SCC(=O)O)c4c(nc3c2)CCCC4)CC1`, the inhibition is 0% (inactive).
